Reference: PubChem BioAssay (NCATS)
Inconclusive results are not listed. Entries that show only a call come without a potency. Values without a mark were called inactive. Activity calls are given as the source filed them. Calls come from the whole dose curve; as a rule, active = well fitted inhibition curve with a large enough effect; inconclusive = small, poorly fitted or top-dose-only effect; inactive = flat fitted curve, though single readings scatter.
Potency is the fitted concentration of half-maximal effect.

Test: P-glycoprotein substrates identified in KB-8-5-11 adenocarcinoma cell line, qHTS therapeutic library screen (AID 1346987); note: nearly all actives have a fitted effect of over 65% in size
Settings: KB-8-5-11 (P-gp overexpressing) viability, CellTiter-Glo, 72 h; series mostly up to 44.5 µM
Method in brief: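 Compounds are pinned in dose-response onto KB-8-5-11 cells (500 cells/well, colchicine-free medium) and left 72 h at 37 degree C. CellTiter-Glo luminescence then yields AC50 values.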
For `O=C1O[C@@H]2[C@@H](O)[C@H](O)O[C@@H]2[C@H]1O`, the Potency was “inactive”. In the case of `COc1cc(/C=C2\CC[C@H]3COC[C@@H](c4cc(F)c(F)c(F)c4)N3C2=O)ccc1-n1cnc(C)c1`, the Potency is reported as “inactive”. With `O=C(NCCCN1CCC2(CC1)OCc1ccccc12)[C@H]1CCCN1Cc1ccccc1` the Potency was “inactive”. For `COc1ccc(S(=O)(=O)Nc2cc(Cl)cc(Cl)c2OC)cc1N1CCNCC1`, the Potency was “inactive”. For `C=CC(=O)N1CC(N2CCN(C(=O)CNc3cc(C4CC4)c(Cl)cc3O)CC2)C1`, the Potency was “inactive”. For `CS(=O)(=O)Nc1cc2occ(NC=O)c(=O)c2cc1Oc1ccccc1`, the Potency was “inactive”. Compound `CC(=O)O[C@@H]1[C@@H](O)[C@H](O[C@@H]2[C@@H](O)[C@@H](O)[C@H](O[C@H]3[C@H](O[C@H]4[C@H](O[C@H]5CC[C@@]6(C)C(CC[C@]7(C)C6CC=C6[C@@H]8CC(C)(C)CC[C@]8(C(=O)O)CC[C@]67C)[C@]5(C)CO)O[C@H](CO)[C@@H](O)[C@@H]4O)OC[C@@H](O)[C@@H]3O)O[C@H]2C)OC[C@H]1O` (stereo not given in full) has an activity change, negative = cytotoxicity of 7.23% [at 9.29 µM]. For `COc1cc2c(cc1OCCCN1CCCC1)N=C(N)C21CCC1`, the Potency was “inactive”. With `C/C(=C/C=C\C=C\Cc1cnco1)[C@@H](O)C(C)(C)C(N)=O` the Potency was “inactive”. In the case of `Fc1ccc2[nH]ccc2c1-c1nc(N2CCOCC2)c2sc(CN3CCN(CC4CC4)CC3)cc2n1`, the Potency is reported as 20.6 µM (active). For `CCCN(CCc1ccsc1)C1CCc2c(O)cccc2C1` (stereo not given), the Potency was “inactive”. With `C=C(C(=O)OC[C@H]1O[C@@H](OC(=O)/C=C/c2ccccc2)[C@H](O)[C@@H](O)[C@@H]1O)C(O)CO` (stereo not given in full) the Potency was “inactive”. With `Cc1ccc(C(C)C)c(O[C@@H]2O[C@H](CO)[C@@H](O)[C@H](O)[C@H]2O)c1` the Potency was “inactive”. With `CC1CC(=O)C2=C(C1)C1OC1C1(O)C2C(=O)c2cccc(O)c2C1O` (stereo not given) the Potency was “inactive”. For `O=S(O)CO`, the Potency was “inactive”. With `COC(=O)C1=CO[C@@H](O[C@@H]2O[C@H](CO)[C@@H](O)[C@H](O)[C@H]2O)[C@H]2[C@@H]1C=C[C@]21C=C([C@H](C)OC(=O)/C=C/c2ccc(O)cc2)C(=O)O1` the Potency was 4.32 µM (active). With `C[C@@H](NC(=O)C(=O)c1c[nH]c2ccc([N+](=O)[O-])cc12)c1ccccc1` the Potency was “inactive”. In the case of `O=C(Nc1ccc(N2C(=O)[C@@H]3[C@H](C2=O)[C@@H]2C=C[C@H]3C2)c(Cl)c1)c1ccccn1`, the Potency is reported as “inactive”. With `O=P(O)(O)OC(CO)CO` the Potency was “inactive”. For `CCC/C=C/C(=O)O[C@H]1CC(C)(C)CC2[C@@]13[C@H](O)C[C@]1(C)[C@@]2(CCC2[C@@]4(C)CC[C@H](O[C@@H]5O[C@H](C(=O)O)[C@@H](O)[C@H](O[C@@H]6O[C@H](CO)[C@H](O)[C@H](O)[C@H]6O[C@@H]6O[C@@H](C)[C@H](O)[C@@H](O)[C@H]6O[C@@H]6OC[C@](O)(CO)[C@H]6O)[C@H]5O[C@@H]5O[C@H](CO)[C@H](O)[C@H](O)[C@H]5O)C(C)(C)C4CC[C@]21C)O[C@H]3O` (stereo not given in full), the outcome was “inactive [at 9.29 µM]”. In the case of `NCCCNCCCCNC(=O)C(O)NC(=O)CCCCCCN=C(N)N` (stereo not given), the Potency is reported as “inactive”. With `COC1=CC(=O)O/C1=C(/OC)[C@@H]1O[C@H]1c1ccccc1` the Potency was “inactive”. With `CN(C)CCN(Cc1ccccc1)C(=O)c1cc(-c2ccc(F)cc2)n2nc(C(C)(C)C)cc2n1` the Potency was 20.6 µM (active). In the case of `COc1ccc(S(=O)(=O)n2cnc3cc(C)c(C)cc32)cc1`, the Potency is reported as “inactive”. For `C=C1C(=O)O[C@@H]2[C@H]1CC[C@H](C)[C@]1(CCC(=O)O1)C2(C)O` (stereo not given in full), the Potency was “inactive”. In the case of `Cc1cc(C(=O)Nc2cc(Nc3ccc4c(/C=C/c5ccccn5)n[nH]c4c3)ccc2F)n(C)n1`, the Potency is reported as 18.4 µM (active). With `C=C1C(OC2OC(CO)C(O)C(O)C2O)CC2C(C)(C)C(O)CCC2(C)C1CC/C(C)=C\COC(=O)CC(=O)O` (stereo not given) the Potency was “inactive”. In the case of `OC1(CN2CCC(COc3noc4cccc(O[C@@H]5CCOC5)c34)CC2)CCOCC1`, the Potency is reported as “inactive”. In the case of `COC1=CC(=O)C=C(C)C12Oc1c(Cl)c(OC)cc(OC)c1C2=O` (stereo not given), the Potency is reported as “inactive”. With `O=C(O)c1ccccc1[O-].O=C(O)c1ccccc1[O-].[Zn+2]` the Potency was “inactive”. With `NCCC[C@H](N)C(=O)O` the Potency was “inactive”. With `O=C(O)c1ccc(S(=O)(=O)N(Cc2ccc(OC(F)(F)F)cc2)c2ncc(C(F)(F)F)cc2Cl)cc1` the Potency was “inactive”. In the case of `C=C(NC(=O)C(=C)NC(=O)c1csc(C2=NC3c4csc(n4)C4NC(=O)c5csc(n5)C(C(C)(O)C(C)O)NC(=O)C5CSC(=N5)/C(=C/C)NC(=O)C(C(C)O)NC(=O)c5csc(n5)C3(CC2)NC(=O)C(C)NC(=O)C(=C)NC(=O)C(C)NC(=O)C(C(C)CC)NC2C=Cc3c(C(C)O)cc(nc3C2O)C(=O)OC4C)n1)C(N)=O` (stereo not given), the Potency is reported as “inactive”. With `CCOC(=O)CCNc1cc(N2CCc3ccccc3CC2)nc(-c2cccnc2)n1` the Potency was “inactive”. With `C[C@H](CSC(=O)c1ccccc1)C(=O)N1C[C@@H](Sc2ccccc2)C[C@H]1C(=O)O` the Potency was “inactive”. For `CCC(=O)N1CCOc2c(cc(-c3ccc(OC)c(OC)c3)cc2OC[C@H]2CCCN(C)C2)C1`, the Potency was “inactive”. With `CC(CN(C)C)CN1c2ccccc2S(=O)(=O)c2ccccc21` (stereo not given) the Potency was “inactive”. With `COc1cc(F)c(C(C)C)cc1-c1ccc(C(F)(F)F)cc1CN1C(=O)OC(c2cc(C(F)(F)F)cc(C(F)(F)F)c2)C1C` (stereo not given) the Potency was “inactive”. For `C/C=C/C=C/C=C/C(=O)O[C@@H]1C=C(CO)C(O)(C(=O)OC)[C@@]2(C)CCCC(C)(C)C12` (stereo not given in full), the Potency was “inactive”. For `C=C1CC2OC(=O)C(=C)C2C(O)/C=C(\C)CCC1O` (stereo not given), the Potency was “inactive”.
